# Results: paper PMC11062922 (Nature Chemical Biology, 2023)
# Read-outs that look alike come from different tables or passages of the source.
# What was measured:
# [1] = system: CDK6; design: species or system human, MV4-11 + K-562 + COLO205 + SK-N-BE2 + OVCAR-8; details: read-out: apparent Kd, n = 1
# [2] = system: ERCC2; design: species or system human, MV4-11 + K-562 + COLO205 + SK-N-BE2 + OVCAR-8; details: read-out: apparent Kd, compound concentrations: 100 nM and 1000 nM (sheet 'Samples'), n = 1
# [3] = system: ILK; design: species or system human, MV4-11 + K-562 + COLO205 + SK-N-BE2 + OVCAR-8; details: read-out: apparent Kd; compound concentrations: 100 nM and 1000 nM (sheet 'Samples'), CATDS: 9.2277554070836695E-2; n = 1
# [4] = system: IRAK1; design: species or system human, MV4-11 + K-562 + COLO205 + SK-N-BE2 + OVCAR-8; details: read-out: apparent Kd; compound concentrations: 100 nM and 1000 nM (sheet 'Samples'), CATDS: 0.100374426884943; n = 1
# [5] = system: MAPK11; design: species or system human, MV4-11 + K-562 + COLO205 + SK-N-BE2 + OVCAR-8; details: read-out: apparent Kd; compound concentrations: 100 nM and 1000 nM (sheet 'Samples'), CATDS: 0.114875582953057; n = 1
# [6] = system: MAPK14; design: species or system human, MV4-11 + K-562 + COLO205 + SK-N-BE2 + OVCAR-8; details: read-out: apparent Kd; compound concentrations: 100 nM and 1000 nM (sheet 'Samples'), CATDS: 9.0546615649564399E-2; n = 1
# [7] = system: NQO1; design: species or system human, MV4-11 + K-562 + COLO205 + SK-N-BE2 + OVCAR-8; details: read-out: apparent Kd, n = 1
# [8] = system: PIK3CD; design: species or system human, MV4-11 + K-562 + COLO205 + SK-N-BE2 + OVCAR-8; details: read-out: apparent Kd; compound concentrations: 100 nM and 1000 nM (sheet 'Samples'), CATDS: 0.395344018245397; n = 1
# [9] = system: PRKCQ; design: species or system human, MV4-11 + K-562 + COLO205 + SK-N-BE2 + OVCAR-8; details: read-out: apparent Kd; compound concentrations: 100 nM and 1000 nM (sheet 'Samples'), CATDS: 8.2854130075837501E-2; n = 1
# [10] = system: RIOK2; design: species or system human, MV4-11 + K-562 + COLO205 + SK-N-BE2 + OVCAR-8; details: read-out: apparent Kd; compound concentrations: 100 nM and 1000 nM (sheet 'Samples'), CATDS: 7.9590231457497898E-2; n = 1
# [11] = system: CDKL5; design: species or system human, MV4-11 + K-562 + COLO205 + SK-N-BE2 + OVCAR-8; details: read-out: apparent Kd, compound concentrations: 100 nM and 1000 nM (sheet 'Samples'), n = 1
# [12] = system: PRKAG2; design: species or system human, MV4-11 + K-562 + COLO205 + SK-N-BE2 + OVCAR-8; details: read-out: apparent Kd; compound concentrations: 100 nM and 1000 nM (sheet 'Samples'), CATDS: 0.49360231247915698; n = 1
# [13] = system: CLK1; design: species or system human, MV4-11 + K-562 + COLO205 + SK-N-BE2 + OVCAR-8; details: read-out: apparent Kd, compound concentrations: 100 nM and 1000 nM (sheet 'Samples'), n = 1
# [14] = system: CLK4; design: species or system human, MV4-11 + K-562 + COLO205 + SK-N-BE2 + OVCAR-8; details: read-out: apparent Kd, compound concentrations: 100 nM and 1000 nM (sheet 'Samples'), n = 1
# [15] = system: ERN2; design: species or system human, MV4-11 + K-562 + COLO205 + SK-N-BE2 + OVCAR-8; details: read-out: apparent Kd; compound concentrations: 100 nM and 1000 nM (sheet 'Samples'), CATDS: 0.122228474485695; n = 1
# [16] = system: GSK3A; design: species or system human, MV4-11 + K-562 + COLO205 + SK-N-BE2 + OVCAR-8; details: read-out: apparent Kd, compound concentrations: 100 nM and 1000 nM (sheet 'Samples'), n = 1
# [17] = system: GSK3B; design: species or system human, MV4-11 + K-562 + COLO205 + SK-N-BE2 + OVCAR-8; details: read-out: apparent Kd, compound concentrations: 100 nM and 1000 nM (sheet 'Samples'), n = 1
# [18] = system: PAK4; design: species or system human, MV4-11 + K-562 + COLO205 + SK-N-BE2 + OVCAR-8; details: read-out: apparent Kd; compound concentrations: 100 nM and 1000 nM (sheet 'Samples'), CATDS: 0.121686694160256; n = 1
# [19] = target: Q6ZSR9 (human, UniProt Q6ZSR9); design: species or system MV4-11 + K-562 + COLO205 + SK-N-BE2 + OVCAR-8; details: read-out: apparent Kd; compound concentrations: 100 nM and 1000 nM (sheet 'Samples'), CATDS: 0.110463614954163; n = 1
# Sequence of Q6ZSR9 (Q6ZSR9 whole entry, looked up): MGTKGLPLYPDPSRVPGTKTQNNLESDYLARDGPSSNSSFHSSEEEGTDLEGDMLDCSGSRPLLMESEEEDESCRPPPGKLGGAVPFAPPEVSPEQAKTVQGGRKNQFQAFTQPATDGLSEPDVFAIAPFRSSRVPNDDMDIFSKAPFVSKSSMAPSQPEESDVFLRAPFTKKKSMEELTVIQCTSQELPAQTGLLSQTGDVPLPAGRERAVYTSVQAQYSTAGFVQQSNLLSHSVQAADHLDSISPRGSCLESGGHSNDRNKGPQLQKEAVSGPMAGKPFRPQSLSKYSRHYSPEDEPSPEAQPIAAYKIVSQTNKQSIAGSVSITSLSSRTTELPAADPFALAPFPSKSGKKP
# [20] = system: CDK7; design: species or system human, MV4-11 + K-562 + COLO205 + SK-N-BE2 + OVCAR-8; details: read-out: apparent Kd; compound concentrations: 100 nM and 1000 nM (sheet 'Samples'), CATDS: 5.1614283275692202E-2; n = 1
# [21] = system: CDK9; design: species or system human, MV4-11 + K-562 + COLO205 + SK-N-BE2 + OVCAR-8; details: read-out: apparent Kd; compound concentrations: 100 nM and 1000 nM (sheet 'Samples'), CATDS: 7.5250343499568897E-2; n = 1
# [22] = system: DYRK1A; design: species or system human, MV4-11 + K-562 + COLO205 + SK-N-BE2 + OVCAR-8; details: read-out: apparent Kd; compound concentrations: 100 nM and 1000 nM (sheet 'Samples'), CATDS: 5.4131433130879598E-2; n = 1
# [23] = system: FLT3; design: species or system human, MV4-11 + K-562 + COLO205 + SK-N-BE2 + OVCAR-8; details: read-out: apparent Kd; compound concentrations: 100 nM and 1000 nM (sheet 'Samples'), CATDS: 7.2287914746840001E-2; n = 1
# [24] = system: ICK; design: species or system human, MV4-11 + K-562 + COLO205 + SK-N-BE2 + OVCAR-8; details: read-out: apparent Kd; compound concentrations: 100 nM and 1000 nM (sheet 'Samples'), CATDS: 7.1869443211344197E-2; n = 1
# [25] = system: PIP4K2C; design: species or system human, MV4-11 + K-562 + COLO205 + SK-N-BE2 + OVCAR-8; details: read-out: apparent Kd; compound concentrations: 100 nM and 1000 nM (sheet 'Samples'), CATDS: 4.9119421247087701E-2; n = 1
# [26] = system: TGFBR2; design: species or system human, MV4-11 + K-562 + COLO205 + SK-N-BE2 + OVCAR-8; details: read-out: apparent Kd; compound concentrations: 100 nM and 1000 nM (sheet 'Samples'), CATDS: 0.19336486168442599; n = 1
# [27] = system: HSP90B1; design: species or system human, MV4-11 + K-562 + COLO205 + SK-N-BE2 + OVCAR-8; details: read-out: apparent Kd; compound concentrations:100 nM and 1000 nM (sheet 'Samples'); n = 1
# [28] = system: MAP2K1; design: species or system human, MV4-11 + K-562 + COLO205 + SK-N-BE2 + OVCAR-8; details: read-out: apparent Kd; compound concentrations:100 nM and 1000 nM (sheet 'Samples'); n = 1
# [29] = system: MAP2K2; design: species or system human, MV4-11 + K-562 + COLO205 + SK-N-BE2 + OVCAR-8; details: read-out: apparent Kd; compound concentrations:100 nM and 1000 nM (sheet 'Samples'); n = 1
# [30] = system: NNT; design: species or system human, MV4-11 + K-562 + COLO205 + SK-N-BE2 + OVCAR-8; details: read-out: apparent Kd; compound concentrations:100 nM and 1000 nM (sheet 'Samples'); n = 1
# [31] = compound concentrations:100 nM and 1000 nM (sheet 'Samples')
smiles,measurement,setting,value
Cl.Nc1c(C(=O)c2cccc(-c3cccnc3)c2)cnn1-c1ccc(F)cc1 [RO1162529-002],potency estimated from few doses,"[1]; compound concentrations: 100 nM and 1000 nM (sheet 'Samples'), CATDS: 9.94086879029107E-2",1.19 µM
same,potency estimated from few doses,[2]; CATDS: 8.00195217918135E-2,2.03 µM
same,potency estimated from few doses,[3],1.41 µM
same,potency estimated from few doses,[4],1.16 µM
same,potency estimated from few doses,[5],0.877 µM
same,potency estimated from few doses,[6],1.47 µM
same,potency estimated from few doses,"[7]; compound concentrations: 100 nM and 1000 nM (sheet 'Samples'), CATDS: 0.102757075513336",1.1 µM
same,potency estimated from few doses,[8],0.126 µM
same,potency estimated from few doses,[9],1.85 µM
same,potency estimated from few doses,[10],2.06 µM
COc1ccc(Nc2nccc(N3CCC(NC(=O)Nc4cc(C)ccc4C)C3)n2)cc1 (stereo not drawn) [GSK1379741A],potency estimated from few doses,[11]; CATDS: 0.50656570893737995,1.86 µM
same,potency estimated from few doses,[12],1.96 µM
Cn1cc(C2=C(c3cn(C)c4c([N+](=O)[O-])cccc34)C(=O)NC2=O)c2ccccc21 [RO0317452-000],potency estimated from few doses,[11]; CATDS: 0.10582240505262699,2.01 µM
same,potency estimated from few doses,[13]; CATDS: 0.119262646968794,1.52 µM
same,potency estimated from few doses,[14]; CATDS: 0.13099506977266501,1.26 µM
same,potency estimated from few doses,[15],1.45 µM
same,potency estimated from few doses,[16]; CATDS: 0.15449009445540701,0.933 µM
same,potency estimated from few doses,[17]; CATDS: 0.15136404639572901,0.967 µM
same,potency estimated from few doses,[18],1.46 µM
same,potency estimated from few doses,[19],1.81 µM
FC(F)(F)c1cc(Br)cc(Nc2nccc(-c3cnn4ncccc34)n2)c1 [GW810578X],potency estimated from few doses,[20],1.74 µM
same,potency estimated from few doses,[21],0.461 µM
same,potency estimated from few doses,[11]; CATDS: 0.13413982703885399,0.127 µM
same,potency estimated from few doses,[13]; CATDS: 0.18636177679303401,0.0726 µM
same,potency estimated from few doses,[14]; CATDS: 0.17259551294748199,0.082 µM
same,potency estimated from few doses,[22],1.41 µM
same,potency estimated from few doses,[2]; CATDS: 5.1102609842245399E-2,1.83 µM
same,potency estimated from few doses,[23],0.516 µM
same,potency estimated from few doses,[16]; CATDS: 6.4716553061548596E-2,0.724 µM
same,potency estimated from few doses,[17]; CATDS: 9.1324175022244006E-2,0.282 µM
same,potency estimated from few doses,[24],0.525 µM
same,potency estimated from few doses,[25],2.25 µM
same,potency estimated from few doses,[26],0.0685 µM
CC(C(=O)NC1CCN(c2ccnc(Nc3ccc(F)cc3)n2)C1)c1ccc(Cl)cc1 (stereo not drawn) [GSK1379713A],potency estimated from few doses,[1]; [31],2.08 µM
same,potency estimated from few doses,[27],0.088 µM
same,potency estimated from few doses,[28],2.23 µM
same,potency estimated from few doses,[29],1.46 µM
same,potency estimated from few doses,[30],1.4 µM
same,potency estimated from few doses,[7]; [31],1.65 µM
